In the test the test system is CDK5. The settings on record: concentration: 1 μM, replicates: in singlicate; n = 1.
Consider `O=C(Nc1n[nH]c2nc(-c3ccccc3O)ccc12)C1CC1` [SB-711880], for which the “%Inh” value was 0%.
Then `N#CC1(c2cccc(C(=O)Nc3cccc(Oc4ccc5nc(NC(=O)C6CC6)sc5n4)c3)c2)CC1`, with 0%; and `Cl.Cl.NCC(NC(=O)c1cc(-c2cccnc2)c(-c2ccnc3[nH]ccc23)s1)c1ccccc1` (stereo not shown) [GSK1323434], with 0%; and `COc1cccc(C2=C(Nc3cccc(O)c3)C(=O)NC2=O)c1` [SB-390771], with 0%.
Then `Fc1cc(Cl)ccc1Nc1ccnc2cc(-c3ccc(CN4CCSCC4)o3)ccc12` [GW560106], with 0%; and `O=C(O)C(F)(F)F.O=c1[nH]ccc2nc(N[C@@H]3CCNC3)nc(Nc3ccc4c(c3)S(=O)(=O)CC4)c12` [GSK2181306], with 76%; and `Cc1ccccc1CC(=O)N1CCc2cc(-c3cn(C)c4ncnc(N)c34)ccc21` [GSK2603346], with 0%.
As for `O=C(Nc1n[nH]c2nc(-c3ccccc3)ccc12)C1CC1` [SB-708999], the “%Inh” value was determined as 2%.
Then `CN(c1ccc(NC(=O)Nc2cccc(Cl)c2)cc1)c1ccnc(N)n1.Cl` [GW830707], with 5%.
With `CN(C)CCOc1ccc(-c2cc(-c3ccc(Cl)c(O)c3)c(-c3ccncc3)[nH]2)cc1.Cl.Cl` [SB-684387] the figure was 0%; with `Cc1ccc(Nc2ccnc(Nc3ccc(C)c(F)c3)n2)cc1O.Cl` [GW582868], 0%.
As to `CN(c1ccc(NC(=O)N2CCN(CCCN3CCOCC3)CC2)cc1)c1ccnc(Nc2ccc(CS(C)(=O)=O)cc2)n1.Cl` [GW830899], the “%Inh” value was determined as 0%.
For the molecule `Nc1ncnc2scc(-c3ccc(NC(=O)Cc4cc(F)ccc4F)cc3)c12.O=C(O)C(F)(F)F` [SB-731254-M], the “%Inh” value turned out to be 2%.
Then `CC(C)c1nc(-c2cccc(NS(=O)(=O)c3c(F)cccc3F)c2)c(-c2ccnc(Nc3ccc(N4CCOCC4)nc3)n2)s1.Cl` [GSK1723980], with 98.9%; and `Cl.N#CCc1ccc(Nc2nccc(Nc3ccc(Oc4ccccc4)cc3)n2)cc1` [GW639905], with 0%.
With `CNc1nccc(-c2ccc3c(N)n[nH]c3c2)n1` [GSK2206003] the figure was 0%; with `COC(=O)Nc1nc2ccc(Oc3ccc(NC(=O)Nc4cc(C(F)(F)F)ccc4F)cc3)cc2[nH]1.Cl` [GW654607], 17%.
For `O=C(O)C(F)(F)F.O=c1[nH]ccc2nc(N[C@@H]3CCNC3)nc(Nc3cc(Cl)cc(Cl)c3)c12` [GSK2188764], the “%Inh” value was found to be 44%.
With `Cl.O=C(Nc1ccc(Oc2ccc3[nH]c(NC(=O)c4ccco4)nc3c2)cc1)Nc1cc(C(F)(F)F)ccc1F` [GW683134] the figure was 0%; with `c1ccc(Oc2ccc(Nc3ccnc4cc(-c5ccc(CN6CCCCC6)o5)ccc34)cc2)nc1` [GW567143], 0%; with `NCCC(NC(=O)c1cc(Br)c(-c2ccnc3[nH]ccc23)s1)c1ccccc1.O=C(O)C(F)(F)F.O=C(O)C(F)(F)F` (stereo not shown) [GSK1307810], 0%.
With `COc1ccc(NC(=O)c2ccoc2)cc1-c1ccc(C(=O)NCC2CC2)cc1` [GW810437] the figure was 0%; with `CCn1c(-c2nonc2N)nc2c(-c3ccccc3)ncc(OCCCN)c21.O=C(O)C(F)(F)F.O=C(O)C(F)(F)F` [GSK260205], 0%; with `CS(=O)(=O)c1cccc(CNc2nc(Nc3ccc4c(c3)CCC(=O)N4)ncc2C(F)(F)F)c1`, 22%.
As for `O=C(Nc1c(F)cccc1F)c1cc(C(=O)c2ccccc2F)c[nH]1` [GSK1326180], the “%Inh” value turned out to be 0%.
Regarding `O=C(Nc1n[nH]c2nc(-c3cccc(O)c3)ccc12)C1CC1` [SB-711805], the “%Inh” value amounted to 0%.
Take `Cc1ccc(O)cc1Nc1ccnc2ccc(C(C)(C)C)cc12` [GW856805]: the “%Inh” value is on record as 0%.
With `Cc1cccc(Nc2nc(NCCN)ncc2C(N)=O)c1` [GSK1292139] the figure was 0%; with `Cn1cc(-c2ccc3c(c2)CCN3C(=O)Cc2cc(F)cc(C(F)(F)F)c2)c2c(N)ncnc21` [GSK2635225], 0%.
Take `Cn1cc(-c2cnc(N)c3c(-c4ccc5c(c4)CCN5C(=O)Cc4ccccc4)csc23)cn1` [GSK2593074]: the “%Inh” value is 2%.
Then `CC(C)c1nc(-c2ccc(F)c(NS(=O)(=O)c3c(F)cccc3F)c2)c(-c2ccnc(Nc3ccc(N4CCOCC4)nc3)n2)s1` [GSK1804250], with 51%.
With `CC(C)NCC(Cc1ccccc1)NC(=O)c1cc(Br)c(-c2ccnc3[nH]ccc23)s1.Cl.Cl` (stereo not shown) [GSK1383281] the figure was 0%; with `COc1cccc(CC(=O)N2CCc3cc(-c4cn(C)c5ncnc(N)c45)ccc32)c1` [GSK2608899], 6%; with `N#Cc1cnc2cc(-c3cnc(CNCCN4CCOCC4)s3)ccc2c1Nc1ccc(Oc2ccccc2)cc1` [GW664114], 0%.
For the molecule `COc1cccc2c(-c3ccncc3)c(-c3ccc(F)cc3)nn12` [GW468513], the “%Inh” value is on record as 0%.
With `COc1cccc(NC(=O)NCCNc2ccnc(Nc3ccc(F)cc3)n2)c1` [GSK1379879] the figure was 0%; with `Nc1ncc(-c2ccc3nccc(-c4ccncc4)c3c2)cc1S(=O)(=O)N1CCCCC1` [GSK1693850], 0%.

The values are drawn from PMC5540273 (PLoS ONE, 2017).
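Also: KINOMEscan kinase panel screen.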
